Drawing on PubChem BioAssay AID2284123 (EPA ToxCast), this text covers AC50 for 1 molecule.

Molecules are shown by their SMILES. Activity calls are given as the source filed them. Rule for the calls: active = hit-call score of the fitted dose curve at least 0.9, where 1 is the maximum; inactive = score below 0.9.

The target in this assay is human PDE10A2 Phosphodiesterase, PDE10A (gene 10846) (UniProt Q9Y233). As to the kind of experiment: ERF_FR_ENZ_hPDE10A: Eurofins (ERF) Enzymatic LeadHunter Assay for human PDE10A2 Phosphodiesterase. The procedure: ERF_FR_ENZ_hPDE10A is a biochemical, single-readout assay that uses extracted gene-proteins in a cell-free assay. Measurements were taken 0.33 hour after chemical dosing in a 96-well plate. See PDE10A2 Human Phosphodiesterase Enzymatic Assay, Cerep.ERF_FR_ENZ_hPDE10A is an assay component calculated from the ERF_FR_ENZ_hPDE10A assay. It is designed to measure enzyme activity using a type of enzyme reporter as detected by scintillation counting with radiometry technology.Data from the assay component ERF_FR_ENZ_hPDE10A was analyzed at the assay endpoint, ERF_FR_ENZ_hPDE10A, in the positive analysis fitting direction relative to DMSO as the negative control and baseline of activity. Using a type of enzyme reporter, loss-of-signal activity can be used to understand changes in enzymatic activity as they relate to gene PDE10A. To generalize the intended target to other relatable targets, this assay endpoint is annotated to the phosphodiesterase intended target family, where the subfamily is cyclic nucleotide signaling.
Sequence of human PDE10A2 Phosphodiesterase, PDE10A (gene 10846) (Q9Y233 whole entry, looked up): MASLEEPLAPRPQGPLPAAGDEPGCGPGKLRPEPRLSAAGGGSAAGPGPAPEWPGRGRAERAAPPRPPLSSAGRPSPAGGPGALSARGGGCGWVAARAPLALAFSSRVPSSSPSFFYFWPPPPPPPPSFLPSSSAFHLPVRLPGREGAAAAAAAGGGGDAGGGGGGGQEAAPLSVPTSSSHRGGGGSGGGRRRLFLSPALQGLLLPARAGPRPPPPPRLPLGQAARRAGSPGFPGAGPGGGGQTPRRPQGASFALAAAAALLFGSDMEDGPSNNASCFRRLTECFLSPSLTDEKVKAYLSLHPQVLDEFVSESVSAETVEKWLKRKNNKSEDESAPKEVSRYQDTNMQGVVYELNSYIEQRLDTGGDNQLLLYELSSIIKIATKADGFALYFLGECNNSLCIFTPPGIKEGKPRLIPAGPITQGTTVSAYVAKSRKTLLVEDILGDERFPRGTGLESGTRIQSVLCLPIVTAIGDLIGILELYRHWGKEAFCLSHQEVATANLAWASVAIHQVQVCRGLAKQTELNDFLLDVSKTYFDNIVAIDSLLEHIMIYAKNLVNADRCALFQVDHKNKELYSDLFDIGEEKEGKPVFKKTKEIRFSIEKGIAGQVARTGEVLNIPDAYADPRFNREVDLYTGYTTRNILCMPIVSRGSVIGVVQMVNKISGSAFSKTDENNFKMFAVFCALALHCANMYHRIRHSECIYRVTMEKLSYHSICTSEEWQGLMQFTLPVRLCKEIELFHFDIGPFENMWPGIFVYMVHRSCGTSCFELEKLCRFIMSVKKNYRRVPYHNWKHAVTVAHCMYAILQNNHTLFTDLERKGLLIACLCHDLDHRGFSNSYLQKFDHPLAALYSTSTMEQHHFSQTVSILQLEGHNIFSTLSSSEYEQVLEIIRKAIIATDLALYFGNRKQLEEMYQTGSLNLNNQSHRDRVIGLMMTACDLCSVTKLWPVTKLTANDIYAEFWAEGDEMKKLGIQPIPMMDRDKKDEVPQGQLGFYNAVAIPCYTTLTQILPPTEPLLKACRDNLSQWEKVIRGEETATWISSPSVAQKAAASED
Human cells are incubated for 20 minutes at room temprature with [3H]cAMP + cAMP (0.2uM) as sunstrate and Papaverine as control inhibitor. Test Sample Requirements: Minimum for 1) Screen: 60 ul of 10 mM stock -OR- 1 mg (pre-weighed) for 10 uM final testing. 2) Dose Response: 90 ul of 10 mM stock -OR- 1 mg (pre-weighed) for a top concentration at 10 uM.
`O=C(/C=C/c1ccc(O)cc1)CC(=O)/C=C/c1ccc(O)cc1`: the AC50 is 295 nM (active).

As usually defined, the AC50 is the concentration at which the activity in the assay is half-maximal.
